The structures appear in SMILES notation. Some structures have more than one record in an assay (separate samples or runs), and their calls can disagree. Active and inactive are the calls of the source. The call rests on the fitted dose curve; in most records, active means well fitted activation curve with a large enough effect; inconclusive means small, poorly fitted or top-dose-only effect; inactive means no such curve, though single readings can be large or run the other way.
Potency means the concentration at half of the fitted maximal effect.

The test can be described thus: Confirmatory qHTS for Identification of Small Molecule Activators of Huntingtin-Antisense Promoter Activity. Particulars: HEK293 HTT-AS promoter firefly luciferase reporter, 24 h; series mostly up to 57.5 µM; activity change, positive = activation: at the top concentration. In outline: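 Activity normalized between vehicle control (0%) and zero RLU (-100%) from firefly luminescence (Dual-Glo). Compounds, up to 57.5 uM final, incubated 24 h at 37C on HEK293 reporter cells plated 24 h earlier.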
A general note: Quantitative high-throughput screening tests each substance at several concentrations.
`Cc1cc(NC(=O)Cn2c(=O)oc3cc(S(=O)(=O)N4CCCC4)ccc32)ccc1Br`: the “activity change, positive = activation” value is -28.5% (inactive).

Regarding `CCOc1ccc(CN2CCc3nc(N4CCN(c5ccccn5)CC4)ncc3C2)cc1OC`, the “activity change, positive = activation” value was -65.2% (inactive).

As to `COC(=O)C1=C(CS(=O)(=O)c2ccc(C)cc2C)NC(=O)NC1c1ccc(C)cc1` (centres undefined), the “activity change, positive = activation” value is -41.9% (inactive).

As for `COc1ccc(C(=O)Nc2ccc(S(=O)(=O)N(Cc3ccccc3)c3ccccc3)cc2)cc1`, the “activity change, positive = activation” value is -92.2% (inactive).

As for `O=C(CN(c1cccc(C(F)(F)F)c1)S(=O)(=O)c1ccccc1)Nc1cccc(Cl)c1`, the “activity change, positive = activation” value is -90.3% (inactive).

As for `CCOC(=O)c1cc(C)n(CC2CCC(C(=O)Nc3ccc(Cl)cc3)CC2)c1C` (centres undefined), the “activity change, positive = activation” value is -95.2% (inactive).

For the compound `COc1cc(NS(=O)(=O)c2ccc3c(c2)CCCN3C(C)=O)cc(OC)c1OC`, the “activity change, positive = activation” value is -94.9% (inactive).

Consider `COc1cc(NC(=O)c2cc3c(s2)-c2ccccc2OC3)cc(OC)c1OC`, for which the “activity change, positive = activation” value is -24% (inactive).

`COc1ccc(C(=O)N2CCC(c3nc4ccccc4s3)CC2)cc1Cl`: the “activity change, positive = activation” value was -92.9% (inactive).

For `CCCCN(C)C(=O)C1CCCN(c2ncnc3onc(C)c23)C1` (centres undefined), the “activity change, positive = activation” value is -94.4% (inactive).

On to `Cc1ccc(Cl)cc1-n1ncc2c(Nc3cccc(C)c3C)ncnc21`, for which the “activity change, positive = activation” value was -20.5% (inactive).

With `CC(=O)c1ccc(NS(=O)(=O)c2ccc3[nH]c(=O)[nH]c3c2)cc1`, the Potency is 7.57 µM (active).

As to `COc1ccc(C2=CC(c3ccccc3Cl)n3nc(-c4ccc(Cl)cc4)nc3N2)cc1` (centres undefined), the “activity change, positive = activation” value was -11.4% (inactive).

For the compound `CC(C)c1ccc(NC(=O)c2cnc3sc(N4CCCC4)nn3c2=O)cc1`, the “activity change, positive = activation” value was -66.8% (inactive).

As for `COc1ccc(C)cc1NC(=O)CN1CCCN(S(=O)(=O)c2ccc(Br)cc2)CC1`, the “activity change, positive = activation” value was -26.8% (inactive).

For the compound `O=C(CCCCCCC(=O)Nc1ccccc1)NO`, the Potency is 19 µM (active) and inactive.

`Cc1cc(OCC(=O)N2CCC(c3nc4ccccc4s3)CC2)ccc1Cl`: the “activity change, positive = activation” value is -93.3% (inactive).

In the case of `CCCOc1cccc(NC(=O)c2c(-c3ccccc3Cl)noc2C)c1`, the “activity change, positive = activation” value is -24.2% (inactive).

With `Cc1cccc(-n2c(-c3ccco3)nc3c(cnn3-c3ccccc3C)c2=O)c1`, the “activity change, positive = activation” value was -11.9% (inactive).

Take `CC(C)OCc1cc(CN2CCN(c3cccc(C(F)(F)F)c3)CC2)c(O)c2ncccc12`: the “activity change, positive = activation” value was -49.4% (inactive).

Consider `Cc1cccc(NC(=O)Cc2ccc(-n3c(C)nc4cccnc43)cc2)c1C`, for which the “activity change, positive = activation” value was -30.5% (inactive).

Consider `CC1Cc2cc(S(=O)(=O)NCc3ccccc3)ccc2N1C(=O)C1CCC1` (centres undefined), for which the “activity change, positive = activation” value was -69.3% (inactive).

With `Cc1cccc(CCNC(=O)c2c[nH]c3ccc(S(=O)(=O)Nc4ccccc4F)cc3c2=O)c1`, the “activity change, positive = activation” value is -39% (inactive).

As to `COc1cc(CNc2ccc3[nH]c(=O)[nH]c3c2)cc(Br)c1OCc1ccc(F)cc1`, the “activity change, positive = activation” value is -25% (inactive).

Take `O=C(Nc1cc(Cl)cc(Cl)c1)c1ccc(F)c(S(=O)(=O)N2CCCC2)c1`: the “activity change, positive = activation” value is -45.6% (inactive).

Take `CCC(=O)N1CCCc2cc(S(=O)(=O)N3CCC(C(=O)Nc4ccccc4CC)CC3)ccc21`: the “activity change, positive = activation” value is -89.9% (inactive).

On to `COc1ccc(CCNC(=O)c2c(C)nn(-c3ccc(F)cc3)c2-n2cccc2)cc1OC`, for which the “activity change, positive = activation” value is -32.3% (inactive).

Turning to `Cc1ccc(-n2ncc3c(N(CCO)Cc4ccccc4)ncnc32)cc1`, the Potency was 1.07 µM (active).

For the compound `CCc1cccc(C)c1NC(=O)COCc1cc(-c2ccc3c(c2)OCO3)on1`, the “activity change, positive = activation” value is -92% (inactive).

`CCC(Oc1ccccc1)C(=O)N1CCN(Cc2cc(=O)n3nc(-c4cccc(C)c4)sc3n2)CC1` (centres undefined): the “activity change, positive = activation” value is -36.5% (inactive).

For the compound `O=C(C=Cc1ccc(CN(CCO)CCc2c[nH]c3ccccc23)cc1)NO`, the Potency is 2.13 µM (active).

With `Cc1cc(NC(=O)CCc2nc3cccnc3n2-c2ccccc2)ccc1Br`, the “activity change, positive = activation” value is -26.5% (inactive).

Turning to `CCN(Cc1ccccc1)C(=O)C1CCC(CNS(=O)(=O)c2ccc3c(c2)CCCC(=O)N3)CC1` (centres undefined), the “activity change, positive = activation” value was -66% (inactive).

As for `COc1cc(NC(=O)CSc2nc3nc(C)c(Cc4ccc(C)cc4)c(C)n3n2)cc(OC)c1`, the “activity change, positive = activation” value was -23% (inactive).

On to `O=C(NCC(c1ccc2c(c1)OCO2)N1CCN(c2ccc(F)cc2)CC1)c1cccc([N+](=O)[O-])c1` (centres undefined), for which the “activity change, positive = activation” value was -46.7% (inactive).

Consider `CC(C)c1ccc(NC(=O)c2ccc(F)c(S(=O)(=O)N3CCc4ccccc4C3)c2)cc1`, for which the “activity change, positive = activation” value was -28.5% (inactive).

On to `CCOC(=O)C1=C(CN(C)Cc2ccccc2)NC(=O)NC1c1ccc(OC)cc1` (centres undefined), for which the “activity change, positive = activation” value is -37.5% (inactive).

With `COc1ccc(-c2ccc3ncc4c(c3c2)n(-c2ccc(N3CCNCC3)c(C(F)(F)F)c2)c(=O)n4C)cn1`, the “activity change, positive = activation” value is -1.58% (inactive).

For the compound `CC1CCN(C(=O)CN2c3ccc(Br)cc3-c3ccccc3S2(=O)=O)CC1`, the Potency is 2.69 µM (active).

The values are drawn from PubChem BioAssay AID1508622 (National Center for Advancing Translational Sciences (NCATS), 2021).
